Results published in PubChem BioAssay (NCATS).
Records with an inconclusive call do not appear. Calls of active or inactive are those of the source. The call rests on the fitted dose curve; in most records, active means well fitted inhibition curve with a large enough effect; inconclusive means small, poorly fitted or top-dose-only effect; inactive means flat fitted curve, though single readings scatter.

Assay: Primary qHTS for inhibitors of nuclear receptor binding SET domain protein 2 (NSD2) in an isogenic RCH-ACV NSD2 p.E1099K mutant (9B) (AID 1645876); further: nearly all actives have a fitted effect of over 70% in size
Conditions: RCH-ACV (leukaemia line) NSD2 E1099K (9B) viability, CellTiter-Glo, 72 h; series mostly up to 44.9 µM; activity change, negative = viability loss: at the top concentration
On the % scale 0 is the no-effect control and ±100 the full control effect; potency means the concentration at half of the fitted maximal effect.

SMILES | activity change, negative = viability loss | outcome | Potency
C=CC[N+]1([C@H]2C[C@H]3[C@@H]4CC[C@H]5C[C@H](O)[C@@H](N6CCOCC6)C[C@]5(C)[C@H]4CC[C@]3(C)[C@H]2OC(C)=O)CCCC1 | -6.96% (inactive) | – | –
COc1ccc([C@@H]2CC(=O)c3c(O)cc(O[C@@H]4O[C@H](CO[C@@H]5O[C@@H](C)[C@H](O)[C@@H](O)[C@H]5O)[C@@H](O)[C@H](O)[C@H]4O)cc3O2)cc1O | – | inactive | –
CC(=O)Nc1ccc(NC(=S)NC(=O)c2ccc(C(C)(C)C)cc2)cc1 | – | – | 1830 nM (active)
N[C@@H](Cc1cc(I)c(Oc2ccc(O)c(I)c2)c(I)c1)C(=O)O | -25.1% (inactive) | – | –
CCC[C@@H]1C[C@@H](C(=O)N[C@@H]([C@H]2O[C@H](SC)[C@H](O)[C@@H](O)[C@H]2O)[C@H](C)Cl)N(C)C1 | -6.39% (inactive) | – | –
CC[C@H](CC[C@@H](C)[C@H]1CC[C@H]2[C@@H]3CC=C4C[C@@H](O)CC[C@]4(C)[C@H]3CC[C@]12C)C(C)C | – | inactive | –
